Assay [1] in a line: NCI Yeast Anticancer Drug Screen. Data for the rad50 strain (AID 155).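 Also: 0% = growth of vehicle-only cultures of the same strain.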 As to conditions: S. cerevisiae rad50 strain growth inhibition; at 50.0 µM; hits give high values. A digest of the protocol:
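Compounds were tested on a yeast strain with an engineered DNA damage repair alteration; the reported value is growth inhibition normalised to vehicle treatment.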

Assay [2] is described as follows: NCI Yeast Anticancer Drug Screen. Data for the mec2-1 strain (AID 157). As to conditions: S. cerevisiae mec2-1 strain, at 50.0 µM, hits give high values. A digest of the protocol: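 Cells of the genetically defined mec2-1 yeast strain are incubated with test compound. Inhibition of growth is calculated against vehicle-treated controls.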
Assay [3] can be described thus: NCI Yeast Anticancer Drug Screen. Data for the sgs1 mgt1 strain (AID 161).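 Also: 0% = growth of cultures given vehicle only.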 The following applies: S. cerevisiae sgs1 mgt1 strain, at 50.0 µM, hits give high values. A digest of the protocol: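 Read-out: growth inhibition vs vehicle controls. Cells: mutant yeast strain deficient in DNA damage repair.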
The nature of assay [4]: NCI Yeast Anticancer Drug Screen. Data for the cln2 rad14 strain (AID 165).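 Also: 0% = growth equal to vehicle treated cultures.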 As to conditions: S. cerevisiae cln2 rad14 strain, at 50.0 µM, hits give high values. The gist of the method: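 The screen exposed genetically defined yeast (cln2 rad14) to test compounds and scored growth inhibition relative to vehicle-treated controls.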
Assay [5] in a line: NCI Yeast Anticancer Drug Screen. Data for the bub3 strain (AID 167). The following applies: S. cerevisiae bub3 mutant strain, at 50.0 µM, hits give high values. The gist of the method: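 Growth of a checkpoint-deficient yeast mutant is measured after compound exposure. Values represent inhibition relative to vehicle.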
A short description of assay [6]: NCI Yeast Anticancer Drug Screen. Data for the mlh1 rad18 strain (AID 175). As to conditions: S. cerevisiae mlh1 rad18 strain growth inhibition; at 50.0 µM; hits give high values. The gist of the method:
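Compound-treated yeast growth, normalised to vehicle controls. Strain bears defined DNA repair mutations.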

Compounds without any hit were thinned out: in the full panel of roughly 79,000, 15% have a hit. A number with no mark means an inactive call. Calls of active or inactive are those of the source. Rule as the data show it: active = growth inhibition above about 70%; inactive = the rest. Where a SMILES comes first, the peptide text is derived from it. The star is where a group is joined. Boc = CC(C)(C)OC(=O)*; OBn = c1ccc(CO*)cc1

As for `CC1C=CC(O)[C@]2(CO)CC3(CCC12)OCCO3` (stereo partly drawn), the growth inhibition in assay [1] was -13.7%; in assay [2], 3.95%; in assay [3], -13.6%; in assay [4], 17.6%; in assay [5], -12.7%.

Consider `O=C(O)CNS(=O)(=O)c1ccccc1`, for which the growth inhibition in assay [1] was -43.5%; in assay [2], -7.7%; in assay [3], -23.1%; in assay [4] it was -24.6%; in assay [5], -0.8%; in assay [6], 6%.

`COc1ccc(/C(Cl)=C(\C=O)c2ccc(Cl)c(Cl)c2)cc1OC`: the growth inhibition was 28.1% in assay [1]; 11.2% in assay [2]; 27.5% in assay [3]; -34.6% in assay [4]; 0.7% in assay [5].

On to `O=S(=O)(O)c1cccc2c1oc1ccccc12`, for which the growth inhibition in assay [1] is 8.85%; in assay [2], -37.4%; in assay [3], -3.75%; in assay [4], 19%; in assay [5], -10.1%.

For `O=C(Nc1ccccc1C(=O)N/N=C/c1ccccc1Cl)c1ccccc1Cl`, the growth inhibition in assay [1] was -36.5%; in assay [2] it was -14.1%; in assay [3], 5.1%; in assay [4], -25.9%; in assay [5], 0.25%.

In the case of `COC(=O)C1C(O)C(C)C(O)OC1C(C)C(O)C(C)/C=C\C=C(/C)C(=O)Nc1c(C)c(OC(C)=O)c2c(c1O)C(=O)C(C)=C1OCOC(/C(C)=C/C(C)=O)=C12` (stereo not drawn), the growth inhibition in assay [1] is 14.6%; in assay [2], 8.3%; in assay [3], 9.8%; in assay [4], 13.4%; in assay [5], 14%.

In the case of `Cn1c(=O)c2c(ncn2CCNC(c2ccccc2)c2ccc(Br)cc2)n(C)c1=O` (stereo not drawn), the growth inhibition was 4.55% in assay [1]; 1.55% in assay [2]; 11.3% in assay [3]; -35.3% in assay [4]; 24.1% in assay [5].

`Cc1cc(C)n(C2=NCCN2)n1`: the growth inhibition in assay [1] is -26.1%; in assay [2] it was -33.7%; in assay [3], -14.1%; in assay [4], -33.2%; in assay [5], 4.2%.

Consider `O=c1cnc(=O)[nH][nH]1`, for which the growth inhibition in assay [1] is -12.4%; in assay [2], -17.2%; in assay [3], -7%; in assay [4], -18.1%; in assay [5] it was 5.7%.

For the compound `c1ccc(-c2sc(-c3ccccc3)c3c2C2CCC3C2)cc1`, the growth inhibition in assay [1] was -12.4%; in assay [2], 6.05%; in assay [3], 14%; in assay [4], 29%; in assay [5], 40.6%.

As for `N#Cc1nc(CC(=O)/C=C/c2ccccc2)c(CC(=O)/C=C/c2ccccc2)nc1C#N`, the growth inhibition in assay [1] was 3.7%; in assay [2], 13.7%; in assay [3], 8.05%; in assay [4], 16.3%; in assay [5], 1.3%.

As for `O=C(CCc1ccc(O)c(O)c1)NCCc1cc(OCc2ccccc2)cc(OCc2ccccc2)c1`, the growth inhibition in assay [1] is 83.9% (active); in assay [2] it was 88.4% (active); in assay [3], 83.2% (active); in assay [4], 87.5% (active); in assay [5], 82.2% (active).

For `CC(NC(=O)C(NC(=O)OC(C)(C)C)C(C)C)C(=O)N1CCCC1C(=O)NCC(=O)NC(C(=O)NCC(=O)OCc1ccccc1)C(C)C` (stereo not drawn) (Boc-VAPGVG-OBn; configuration not given here), the growth inhibition in assay [1] was -30.1%; in assay [2] it was -33.4%; in assay [3] it was -20.9%; in assay [4], 6.85%; in assay [5] it was -18.9%.

Consider `CC(NC(=O)CN)C(=O)O` (stereo not drawn), for which the growth inhibition in assay [1] was -43.4%; in assay [2], -8.55%; in assay [3], -8.45%; in assay [4] it was -22.6%; in assay [5], 5.15%.

`CCOC(=O)c1nc2ccc(C(F)(F)F)cc2nc1Nc1ccc(OC)c(OC)c1`: the growth inhibition in assay [1] was -16.7%; in assay [2], -11.9%; in assay [3], -15.7%; in assay [4], -6.15%; in assay [5] it was -17.4%.

Consider `C(=N\N1CCN(/N=C/c2ccc(OCc3ccccc3)cc2)CC1)/c1ccc(OCc2ccccc2)cc1`, for which the growth inhibition in assay [1] was -12.6%; in assay [2] it was -3.95%; in assay [3], 7.65%; in assay [4], -19.4%; in assay [5] it was 0.2%.

On to `COc1c(OC)c(C2(O)C(=O)N(C)c3ccccc32)c2c(c1C1(O)C(=O)N(C)c3ccccc31)OCO2` (stereo not drawn), for which the growth inhibition in assay [1] was 4.25%; in assay [2], 1.7%; in assay [3], -14.9%; in assay [4], 1.2%; in assay [5] it was 3.05%.

Take `COc1ccc(CC(=O)O)cc1OC`: the growth inhibition in assay [1] was 23.9%; in assay [2] it was 0.55%; in assay [3] it was 17.6%; in assay [4] it was -24.4%; in assay [5], -5.95%.

Consider `Brc1ccc(-c2[nH]c3ccccc3c2N=Nc2ccccc2)cc1`, for which the growth inhibition in assay [1] was 0.85%; in assay [2], -9.6%; in assay [3], 6.45%; in assay [4], -7%; in assay [5], -11.1%.

Consider `NN1CCCC(O)C1` (stereo not drawn), for which the growth inhibition is -0.15% in assay [1]; -18.4% in assay [2]; 4.75% in assay [3]; 4.5% in assay [4]; 5.1% in assay [5].

Take `N#Cc1ccc(CCc2ccccc2)cc1`: the growth inhibition in assay [1] is 1.2%; in assay [2] it was -3.75%; in assay [3] it was 18.6%; in assay [4], 10.4%; in assay [5], 2.95%.

For `C=C(C)C(O)CC(C)C` (stereo not drawn), the growth inhibition in assay [1] is -8.6%; in assay [2], 13.9%; in assay [3], -15.2%; in assay [4] it was 7.65%; in assay [5] it was 2.95%.

As to `CC(=O)CCCO`, the growth inhibition in assay [1] is -1.6%; in assay [2] it was -5.75%; in assay [3], -0.8%; in assay [4], -9.4%; in assay [5], 19.1%.

As to `O=C(c1ccccc1)C12CCCC(CC1)C2` (stereo not drawn), the growth inhibition in assay [1] was 0.15%; in assay [2], -19.9%; in assay [3] it was -2.2%; in assay [4], -37.5%; in assay [5], -9.6%.

Take `C/C(=N/N=C(N)N)c1cnn(C(=N)N)c1C`: the growth inhibition in assay [1] is 15.3%; in assay [2] it was 13.3%; in assay [3], 18.2%; in assay [4], 19.4%; in assay [5] it was 20.9%.

As for `C1=COC(C2NCCCN2)CC1` (stereo not drawn), the growth inhibition in assay [1] was -5.9%; in assay [2] it was 8.25%; in assay [3], -2.6%; in assay [4], -68.8%; in assay [5], -26.5%.

With `Cc1cc(OCCOC(=O)Nc2ccccc2C(F)(F)F)cc(C)c1Cl`, the growth inhibition in assay [1] is -7.6%; in assay [2] it was -5.2%; in assay [3], -3.35%; in assay [4], -44.4%; in assay [5], -3.5%.

Regarding `N#CCCCCN1CCCCC1`, the growth inhibition is -4.85% in assay [1]; -20.9% in assay [2]; -9.95% in assay [3]; 9.8% in assay [4]; -14.6% in assay [5].

For the compound `O=C(SCc1ccccc1)N(c1ccccc1)c1ccccc1`, the growth inhibition is -0.55% in assay [1]; 11.9% in assay [2]; 0% in assay [3]; 22.4% in assay [4]; 12.4% in assay [5].

Consider `C(=Nc1cccc2ccccc12)Nc1cccc2ccccc12`, for which the growth inhibition in assay [1] is -10.9%; in assay [2], -38.7%; in assay [3], -5.8%; in assay [4], -6.7%; in assay [5] it was -48.8%.

As to `CCOC(=O)C(Nc1cc([N+](=O)[O-])ccc1C(=O)OC)(OC)C(=O)OCC`, the growth inhibition in assay [1] is 13.2%; in assay [2], 15.4%; in assay [3], 34.1%; in assay [4], 0.95%; in assay [5], 1.15%.

As for `O=C(CN(Cc1ccccc1)Cc1ccccc1)C(O)C1OC(c2ccccc2)OCC1O` (stereo not drawn), the growth inhibition in assay [1] is 1.45%; in assay [2] it was -5.55%; in assay [3] it was -2.3%; in assay [4], -4.5%; in assay [5], -1.65%.

As for `OCC1SC(O)C(O)C(O)C1O` (stereo not drawn), the growth inhibition in assay [1] is 28.2%; in assay [2] it was -5.55%; in assay [3], 11.8%; in assay [4], 10.7%; in assay [5] it was 25.1%.

`CC(=O)CC(=O)ON(C)C(C)=O`: the growth inhibition in assay [1] is -8.85%; in assay [2] it was 19.2%; in assay [3], -15.8%; in assay [4], 8.45%; in assay [5], -14.3%.

`CC(C)=CCc1ccc2c(c1)CCCN2C`: the growth inhibition in assay [1] is -44.4%; in assay [2] it was -22.1%; in assay [3] it was -17.4%; in assay [4], -47%; in assay [5], 20.9%.

For `OCCNc1nc(NCCO)c2cn[nH]c2n1`, the growth inhibition in assay [1] was 0.5%; in assay [2], 0.45%; in assay [3], -1.15%; in assay [4] it was -12.7%; in assay [5], 5.75%.

`O=C(NNC1=NCCN1Cc1ccccc1)c1cccc(Cl)c1`: the growth inhibition in assay [1] is -6.1%; in assay [2] it was -25.4%; in assay [3], 13.3%; in assay [4], 14.6%; in assay [5], -0.8%.

For `C=Nc1ccc(C)cc1`, the growth inhibition in assay [1] was 6.7%; in assay [2], -14.8%; in assay [3], -12%; in assay [4], -15.7%; in assay [5], -2.7%.

In the case of `Cc1cc(C)[n+](C)c(/C=C/c2ccc([N+](=O)[O-])cc2)n1`, the growth inhibition in assay [1] was 14.2%; in assay [2], 6.95%; in assay [3], 15.6%; in assay [4], 27.8%; in assay [5] it was 22.4%.

On to `Cn1c(Cc2ccccc2)c([N+](=O)[O-])c(=O)n(C)c1=O`, for which the growth inhibition is -0.2% in assay [1]; -5.25% in assay [2]; -2.1% in assay [3]; -8.2% in assay [4]; -6.35% in assay [5].

`Nc1cc(CO)cc(Nc2c3ccccc3nc3ccccc23)c1`: the growth inhibition in assay [1] is 26.8%; in assay [2] it was 7.35%; in assay [3], -30.8%; in assay [4] it was -6.95%; in assay [5], 0.65%; in assay [6] it was 48.5%.

In the case of `CC(C)(C)c1ccc2c(c1)C(O)(C#Cc1ccccc1)c1ccccc1C2(O)C#Cc1ccccc1` (stereo not drawn), the growth inhibition is 11.6% in assay [1]; -7.5% in assay [2]; 1.5% in assay [3]; 9.35% in assay [4]; 0.05% in assay [5]; 14.1% in assay [6].

Source of the values: PubChem BioAssay (NCI).
